Compound activity: PubChem, National Center for Advancing Translational Sciences (NCATS)
LMNA splice mod: modulators of lamin A splicing; HeLa LMNA splicing GFP/RFP minigene ratio, 48 h; Potency, µM (series often up to 46.1 µM), actives largely listed as inhibitors; 200,000 tested, 0.01% active; AID 1487; active means well fitted inhibition curve with a large enough effect in the signal ratio, with a control signal flat, not every such curve was filed as active; inconclusive means small, poorly fitted or top-dose-only effect, or effect the other way, or a change in a side signal; the % refers to the signal ratio
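S3 HeLa stable clones carrying a lamin A-EGFP splicing minigene plus DsRed2 were seeded at 600 cells/well in Opti-MEM with 2% FBS, pin-dosed and incubated 48 h at 37°C. Acumen cytometry (488 nm) gave the GFP/RFP total-intensity ratio.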
Luc counter: counter-screen: inhibitors of Kinase-Glo firefly luciferase; Kinase-Glo luciferase, ATP luminescence, 8 min; AID 1379; Potency, µM (doses to about 38.3 µM), usual class: inhibitors; 200,000 tested, 0.28% active; Q27757; further: nearly all actives have a fitted effect of over 60% in size
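Kinase-Glo luciferase light output from ATP and luciferin was measured with 10 uM ATP, within the enzyme's linear range. Buffer: 50 mM imidazole pH 7.2, 50 mM KCl, 7 mM MgCl2, 0.01% Tween 20, 0.05% BSA; luminescence read after 8 min at ambient temperature.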
HTT ATP protect: protects HTT-Q103 PC12 cells, measured by ATP; 230,000 tested, 0.14% active; Potency, µM (highest dose often 56.4 µM), usual class: activators; PC12 HTT-Q103 induced, cytoprotection, ATP luminescence, 40 h; further: nearly all actives have a fitted effect of over 45% in size
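Cells were plated at 1500 per well in phenol red-free DMEM with 5% equine and 5% calf serum. Tebufenozide (100 nM final) and compounds were added, then ATPlite reagent, and luminescence was read.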
HTT aggregate: reduces HttQ103-GFP aggregates in PC12 cells | PC12 HttQ103-GFP aggregates, Acumen cytometry, 40 h | Potency, µM (series often up to 46.1 µM), hits mostly inhibitors | 220,000 tested, 1.1% active | AID 1688; further: nearly all actives have a fitted effect of over 60% in size
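Quantitative HTS on tebufenozide-induced (100 nM) PC12 cells stably expressing polyQ103 Huntingtin exon 1–GFP. Reduction of bright GFP aggregates, detected by laser scanning cytometry after lysis, identified actives across the titration.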
ALDH1A1 block: ALDH1A1 (human) enzyme inhibition | P00352 | Purified ALDH1A1, NADH fluorescence, propionaldehyde substrate | Potency, µM (top dose mostly 75.3 µM), hits mostly inhibitors | 220,000 tested, 7.3% active; active means well fitted inhibition curve with a large enough effect, not every such curve was filed as active; inconclusive means small, poorly fitted or top-dose-only effect, or another doubt; inactive means no such curve, though single readings can be large or run the other way
HPGD inh: blocks human HPGD enzyme activity; P15428; purified HPGD, NADH fluorescence kinetic, PGE2 substrate; Potency, µM, actives largely listed as inhibitors; 150,000 tested, 4.3% active; AID 894; active means well fitted inhibition curve with a large enough effect, not every such curve was filed as active; inconclusive means small, poorly fitted or top-dose-only effect, or another doubt; inactive means no such curve, though single readings can be large or run the other way
Target sequence (P15428 whole entry, looked up): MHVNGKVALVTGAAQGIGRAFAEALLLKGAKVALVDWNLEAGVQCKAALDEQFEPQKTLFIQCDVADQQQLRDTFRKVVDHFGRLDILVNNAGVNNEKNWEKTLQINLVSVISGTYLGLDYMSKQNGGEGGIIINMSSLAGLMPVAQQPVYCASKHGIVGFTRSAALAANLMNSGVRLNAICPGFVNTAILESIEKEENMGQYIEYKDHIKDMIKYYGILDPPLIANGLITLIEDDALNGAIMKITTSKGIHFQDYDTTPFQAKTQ
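20 nM HPGD preincubated 15 min at room temperature with compound in 50 mM Tris-HCl pH 8, 0.01% Tween 20. Started with 1 mM NAD+ and 30 uM prostaglandin E2; NADH fluorescence (360/450 nm) read 5 times over 30-s intervals, last minus first.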
A number is an active result; – = inactive; ? = inconclusive; · = not tested or not shown; [ ] = remark or other dose. The list is not random: actives were taken first. Their share in the collection is about 9%. Unless noted, the call rests on the fitted dose curve; in most records, active means well fitted curve in the direction sought with a large enough effect; inconclusive means small, poorly fitted or top-dose-only effect, or another doubt; inactive means no such curve, though single readings can be large; an effect the other way counts as inactive or inconclusive.

SMILES	LMNA splice mod	Luc counter	HTT ATP protect	HTT aggregate	ALDH1A1 block	HPGD inh
COc1ccc(/C=C2\SC(=S)NC2=O)cc1OS(=O)(=O)c1ccc(NC(C)=O)cc1	·	–	–	–	0.71µM	·
COc1ccc(C(=O)C(CN2CCCC2)c2ccccc2)cc1 (stereo not given)	?	–	·	–[9.22 µM]	25.1µM	–
CCC[N+]1(CC#CC2(O)CCCCC2)CCOCC1	·	–	–	–	–	·
C=CCn1c(-c2ccc(OC)cc2)csc1=Nc1c(C)n(C)n(-c2ccccc2)c1=O	?	–	?	0.79µM	–	–
CCN1CCN(CC(=O)Nc2ccc(Cl)c(S(=O)(=O)N(C)C)c2)CC1	·	–	–	–	3.5µM	·
Cc1cc(SCC(=O)c2ccc(O)c(O)c2)nc2ccccc12	–	–	–[10 µM]	–[9.22 µM]	–	·
CN1C(=O)SC(Nc2ccccc2C(=O)O)C1=O (stereo not given)	–	–	–	–	?	?
Cc1[nH]c(=O)[nH]c(=O)c1Cc1cccc2ccccc12	·	–	·	–	10µM	·
CC1(C)CC(=O)C(C=Nc2ccc(Cl)cn2)=C(O)C1	–	–	–	–	–	–
O=C1CC(N2CCOCC2)C(=O)N1CCN1C(=O)CC(N2CCOCC2)C1=O (stereo not given)	–	–	–[10 µM]	–[9.22 µM]	–	–
O=C(O)C1C2CCC(C2)C1C(=O)NCc1ccco1 (stereo not given)	–	–	–	–	35.5µM	–
Cc1ccc(C)c(Cn2cnc3c(nnn3-c3ccc(F)cc3)c2=O)c1	?	–	–	–	–	–
Oc1cccc(C=NCc2ccccc2)c1O	–	–	–	–	8.9µM	16µM
O=C(c1cccc(F)c1)N1CCC[C@@]2(CCN(C(c3ccccc3)c3ccccc3)C2)C1	·	–	–	·	8.9µM	–
O=C(NC(=S)NCc1ccccc1)c1ccccc1F	–	–	–	–	32µM	–
Cc1cccc(NC(=S)NNC(=O)c2csc3c2CCC(C)C3)c1 (stereo not given)	?	–	–	?	22.4µM	–
COc1ccc(CC(=O)Nc2ccc(OC)nc2)cc1	·	–	–	–	–	·
CCCCNC(=O)Cc1ccc(C)cc1	–	–	–[10 µM]	–	–	?
CN(CC(=O)Nc1ccc(S(=O)(=O)N2CCCC2)cc1)Cc1ccc(Cl)cc1Cl	?	–	–[10 µM]	?	?	–
COc1ccc(CNC(=O)CSCc2c(F)cccc2Cl)cc1	·	–	–[10 µM]	–[9.22 µM]	2.24µM	·
CN(C)S(=O)(=O)c1cccc(NC(=S)NCc2ccco2)c1	·	–	–	–	32µM	·
O=C1CC(N2CCOCC2)C(=O)N1c1cc(Cl)cc(Cl)c1 (stereo not given)	–	–	–	–	3.16µM	–
CCOC(=O)C1=C(C)OC(N)=C(C#N)C1c1ccc(C)s1 (stereo not given)	?	–	–	–	22µM	·
C[C@@H]1C=C[C@](Cc2ccccc2)(C(=O)NCCN2CCOCC2)N1C(=O)c1ccccc1	·	–	–	·	–	–
NC(=O)c1cnn2c(-c3cccc(C(F)(F)F)c3)ccnc12	·	·	–[10 µM]	–[9.22 µM]	·	·
SMILES	LMNA splice mod	Luc counter	HTT ATP protect	HTT aggregate	ALDH1A1 block	HPGD inh
CC1CCCN(c2ccc3nc4ccccc4c(=O)n3n2)C1 (stereo not given)	·	?	–	–	–	·
Fc1ccc(C[n+]2csc3ccccc32)cc1	?	–	–	–	4µM	10µM
COc1ccc2c(c1)OC(=O)CC2c1cc(OC)c(OC)c(OC)c1 (stereo not given)	·	–	–	·	–	–
Cc1ccc(NC(=O)c2ccc(Cn3cc([N+](=O)[O-])cn3)cc2)c(C)c1	?	–	·	–	–	–
CC(C)CCOc1ccc(C(CC(N)=O)C(=O)O)cc1 (stereo not given)	–	–	–	?	–	–
CCOC(=O)N1CCN(c2cc(C)nc3nc(C)nn23)CC1	–	–	–[10 µM]	–	–	–
O=C(Cn1cnc([N+](=O)[O-])n1)N/N=C/c1ccccc1O	–	–	–	8.91µM	–	–
Cc1ccc(N2C(=O)C3C4C=CC(CNC(=S)N5CCN(c6cccc(C)c6)C(C)C5)(O4)C3C2=O)cc1 (stereo not given)	?	–	–	?	1.58µM	·
CC(=O)c1c(CC(=O)O)[nH]n(-c2nc3ccccc3s2)c1=O	–	6.31µM	–[10 µM]	–	–	?
COc1ccc2[nH]c(C)c(C(=O)CN3CCc4cc(OC)c(OC)cc4C3)c2c1	–	·	–	–	10µM	·
CC(C)(C)C(=O)NC(=S)Nc1sc2c(c1C#N)CCCCC2	–	–	–[10 µM]	?	22.4µM	–
O=C(CC1SC(=O)N(c2ccccc2)C1=O)Nc1ccccc1 (stereo not given)	–	–	–	–	8.9µM	?
CC(C)(C)Cc1nnc(NC(=O)c2ccc([N+](=O)[O-])cc2)s1	–	–	·	–	–	–
CC1CC(C)CN(C(=O)CSc2nnc(-c3ccc(F)cc3)o2)C1 (stereo not given)	–	–	–	–	?	–
CSc1ncc(C(=O)NCc2ccccc2F)c(-c2ccccc2)n1	–	·	·	·	·	·
CCOC(=O)C(CSCC(=O)c1ccc(Cl)cc1)NC(=O)OC(C)(C)C (stereo not given)	–	–	–	–	20µM	–
Cn1nnc2cc(C(=O)N3CCSCC3)ccc21	–	–	–	–	–	1.6µM
CCOC(=O)N1CCC(n2c(SCC(=O)NCCC3=CCCCC3)nc3ccccc3c2=O)CC1	?	–	–	?	13µM	–
O=C(Cn1[nH]c(=O)c2ccccc2c1=O)Nc1cccnc1	·	–	–	–	–	·
CCCCC(=O)NC(=S)Nc1nnn(CCC)n1	?	–	–	–	0.501µM	·
O=C(CSc1nc2ccccc2s1)NC(=O)NCc1ccco1	–	–	–	–	32µM	25µM
